According to PubChem BioAssay (Tox21):
Results filed as inconclusive are left out. Entries that show only a call come without a potency. Where a structure was tested more than once in an assay, its records may differ in their call. The source made the active and inactive calls. Calls follow the shape of the dose curve; as a rule, active = well fitted inhibition curve with a large enough effect in the repeat runs; inconclusive = weak or mixed curves, or effect the other way; inactive = no such curve, though single readings can be large or run the other way.

Experiment: qHTS assay to identify small molecule antagonists of the retinoic acid receptor (RAR) signaling pathway (AID 1159552; also: nearly all actives have a fitted effect of over 50% in size)
Settings: C3RL4 RARE luciferase reporter, retinol-stimulated, 6 h; series mostly up to 92.4 µM; activity, negative = inhibition: at the top concentration
Source text: National Center for Advancing Translational Sciences [NCATS]
NIH Chemical Genomics Center [NCGC]
U.S. Environmental Protection Agency [EPA]
National Institutes of Environmental Health Sciences [NIEHS]
National Toxicology Program [NTP]
U.S. Food and Drug Administration [FDA]
All-trans Retinoic acid (atRA) is the potent natural metabolite of retinol and plays an important role in normal embryonic development and maintenance of cellular phenotype in adult animals. atRA is the activating ligand for the retinoic acid receptors (RARs) which form heterodimers with retinoid X receptors (RXRs) on the retinoic acid response element (RARE). Through activation of the RAR/RXRs nuclear receptors, atRA regulates the transcription of a large number of protein-coding genes and regulatory RNAs. Intracellular levels of atRA are controlled by the retinol signaling pathway (RSP) that regulates the biosynthesis and catabolism of atRA to maintain physiological levels. Chemicals that interfere with the RSP can cause abnormal intracellular levels of atRA and therefore are potential developmental toxicants. To assess compounds for the potential adverse effect on embryonic development through interfering with retinol signaling, a cell-based RARE luciferase reporter gene assay was used. C3RL4 cell line (OARSA/CFSAN/FDA, Laurel, MD) was used to screen Tox21 10K compound library for identifying inhibitors of the RSP.
Tox21 Assay Protocol Summary:
C3RL4 cells were seeded at 1,000/well in 4 uL of assay medium into white solid 1,536-well tissue culture plates (Greiner Bio-One North America Inc. Monroe, NC) using a Multidrop Combi (Thermo Scientific, Waltham, MA) dispenser. After incubation at 37 C and 5% CO2 for an overnight, 23 nL of compounds dissolved in DMSO, positive control or DMSO only were transferred by a Pintool station (Kalypsys, San Diego, CA). One ul of 1 uM (final concentration) of Retinol was added right after the compound addition by using a Flying Reagent Dispenser (FRD) (Aurora Discovery, San Diego, CA). After 6 hr incubation at 37 C and 5% CO2, 5 uL of Amplite Luciferase reagent (AAT Bioquest Inc. Sunnyvale, CA) was added to each assay plate using an FRD. Luminescence was quantified on a ViewLux plate reader (PerkinElmer, Waltham, MA) after 30 min incubation at room temperature.
Potency is read from the fitted curve at half-maximal effect.

Compound | Potency | activity, negative = inhibition
CC(C)=C[C@@H]1[C@@H](C(=O)OCc2coc(Cc3ccccc3)c2)C1(C)C | inactive | –
CCCCCCCCCl | inactive | –
COC(=O)c1ccccc1C(=O)OC | inactive | –
CCOC(=O)c1ccccc1C(=O)OCC | inactive | –
CCc1cccc(C)c1N(C(=O)CCl)C(C)COC (stereo not given) | inactive | –
O=S(=O)(c1ccc(O)cc1)c1ccc(O)cc1 | inactive | –
NCCc1ccc(O)cc1 | inactive | –
C#CCN(C)[C@H](C)Cc1ccccc1 | inactive | –
CC(C)(C)C(O)(CCc1ccc(Cl)cc1)Cn1cncn1 (stereo not given) | inactive | –
Cc1ccc([N+](=O)[O-])cc1C | inactive | –
O=NN1CCCC1 | – | -2.83% (inactive)
c1ccc(-c2ccccc2)cc1 | inactive | –
Nc1ccc(Cc2ccc(N)cc2)cc1 | inactive | –
O=c1n(Cl)c(=O)n(Cl)c(=O)n1Cl | inactive | –
C1CN2CCN1CC2 | inactive | –
CC(C)OC(=O)Nc1cccc(Cl)c1 | inactive | –
CCCC1COC(Cn2cncn2)(c2ccc(Cl)cc2Cl)O1 (stereo not given) | – | -20% (inactive)
CON(C)C(=O)Nc1ccc(Cl)c(Cl)c1 | inactive | –
CCOP(=S)(OCC)Oc1cnc2ccccc2n1 | inactive | –
Clc1ccc(Cl)cc1 | inactive | –

Compound | Potency | activity, negative = inhibition
CNC(=O)Oc1ccccc1OC(C)C | inactive | –
Cc1ccccc1O | inactive | –
O=Cc1cccc(Oc2ccccc2)c1 | inactive | –
Nc1ccc(Oc2ccc(N)cc2)cc1 | inactive | –
CCOP(=S)(OCC)SCCSCC | inactive | –
Cc1[nH]c(=O)n(C(C)(C)C)c(=O)c1Cl | inactive | –
CN=C=S | inactive | –
CC(Br)C(=O)O (stereo not given) | inactive | –
CC(C)OC(=O)Nc1ccccc1 | inactive | –
O=C(NC(=O)c1c(F)cccc1F)Nc1cc(Cl)c(OC(F)(F)C(F)C(F)(F)F)cc1Cl (stereo not given) | inactive | –
CC(C)N1C(=O)c2ccccc2NS1(=O)=O | inactive | –
CC(C)C#N | 16.3 µM (active) and inactive | –
[O-][Cl+2]([O-])O | inactive | –
c1cc2c3c(cccc3c1)CC2 | inactive | –
CC(C)C1(C)N=C(c2nc3ccccc3cc2C(=O)O)NC1=O (stereo not given) | inactive | –
Cc1cc(Cl)ccc1O | inactive | –
CCCCOC(=O)c1ccccc1C(=O)OCCCC | inactive | –
Cn1cc(-c2ccccc2)c(=O)c(-c2cccc(C(F)(F)F)c2)c1 | inactive | –
C#CC(C)(C)NC(=O)c1cc(Cl)cc(Cl)c1 | inactive | –
COP(N)(=O)SC (stereo not given) | inactive | –
